Results: PubChem BioAssay (Tox21)
Values joined by “and” are separate entries in the source; they are usually repeats but may differ in a detail not shown here. Equal values may be shown once. A structure can be active in one record and inactive in another. Active and inactive are the calls of the source. Where a call stands in place of a potency, no number is given. Unless noted, the call rests on the fitted dose curve; in most records, active means well fitted curve in the direction sought with a large enough effect in the repeat runs; inconclusive means weak or mixed curves; inactive means no such curve, though single readings can be large; an effect the other way counts as inactive or inconclusive.

Legend:
[1] = qHTS assay to identify small molecule antagonists of the thyroid receptor (TR) signaling pathway - cell viability counter screen (AID 743064); further: nearly all actives have a fitted effect of over 50% in size; further: potency means the concentration at half of the fitted maximal effect
Method in brief: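 GH3.TRE-Luc rat pituitary cells carrying a TRE-luciferase reporter were treated with compound plus 1 nM T3 (final) for 23.5 h at 37 °C. Viability was then read in the same wells by CellTiter-Fluor fluorescence after a further 30 min.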

[2] = qHTS assay to identify small molecule antagonists of the thyroid receptor (TR) signaling pathway (AID 743065); further: nearly all actives have a fitted effect of over 55% in size; further: potency means the concentration at half of the fitted maximal effect
Method in brief: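 GH3.TRE-Luc rat pituitary cells (two TREs driving luciferase) were dosed with compound, then stimulated with 1 nM T3 (final) for 23.5 h at 37 C. ONE-Glo luminescence was the read-out, with CellTiter-Fluor fluorescence as the cytotoxicity counter-screen.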

[3] = system: thyroid hormone receptor (rat, GH3 cells); experiment: qHTS assay to identify small molecule agonists of the thyroid receptor (TR) signaling pathway (AID 743066; calls by dose curve)
[4] = qHTS assay to identify small molecule antagonists of the estrogen receptor alpha (ER-alpha) signaling pathway - cell viability counter screen (AID 743074; calls by dose curve;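 further: HEK293 cells carrying ER-alpha-UAS-bla reporter stimulated with 17beta-estradiol; nearly all actives have a fitted effect of over 45% in size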; further: potency means the concentration at half of the fitted maximal effect)
[5] = molecular target: Estrogen receptor (Homo sapiens) (UniProt P03372); experiment: qHTS assay to identify small molecule agonists of the estrogen receptor alpha (ER-alpha) signaling pathway (AID 743075; calls by dose curve;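 further: HEK293 GripTite cells with ER-alpha and UAS-driven beta-lactamase reporter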)
Sequence of Estrogen receptor (Homo sapiens) (P03372 whole entry, looked up): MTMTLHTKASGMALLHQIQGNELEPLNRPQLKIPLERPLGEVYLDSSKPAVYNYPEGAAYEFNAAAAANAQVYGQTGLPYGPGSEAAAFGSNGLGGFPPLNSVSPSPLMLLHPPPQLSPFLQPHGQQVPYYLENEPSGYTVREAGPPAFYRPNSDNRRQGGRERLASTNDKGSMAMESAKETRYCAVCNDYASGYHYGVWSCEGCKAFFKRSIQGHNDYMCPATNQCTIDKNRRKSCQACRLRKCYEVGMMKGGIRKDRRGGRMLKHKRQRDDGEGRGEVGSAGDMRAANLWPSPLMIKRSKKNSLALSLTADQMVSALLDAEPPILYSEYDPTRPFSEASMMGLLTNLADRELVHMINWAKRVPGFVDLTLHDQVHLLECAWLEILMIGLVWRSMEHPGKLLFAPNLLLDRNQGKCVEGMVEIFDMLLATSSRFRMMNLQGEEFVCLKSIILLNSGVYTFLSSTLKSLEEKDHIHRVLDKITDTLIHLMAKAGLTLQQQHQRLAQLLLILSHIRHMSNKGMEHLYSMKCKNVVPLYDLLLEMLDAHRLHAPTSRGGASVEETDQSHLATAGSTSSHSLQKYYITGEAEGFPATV

[6] = molecular target: Estrogen receptor (Homo sapiens) (UniProt P03372); experiment: qHTS assay to identify small molecule agonists of the estrogen receptor alpha (ER-alpha) signaling pathway using the BG1 cell line (AID 743079); further: nearly all actives have a fitted effect of over 20% in size
[7] = qHTS assay to identify small molecule antagonists of the estrogen receptor alpha (ER-alpha) signaling pathway using the BG1 cell line (AID 743080; calls by dose curve;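 further: BG1 cells stimulated with 17beta-estradiol alongside compound; nearly all actives have a fitted effect of over 25% in size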; further: potency means the concentration at half of the fitted maximal effect)
Method in brief: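 BG1-Luc-4E2 cells (endogenous full-length ER-alpha, stable 4×ERE-luciferase) were starved 5 days in phenol-red-free medium with 10% charcoal-stripped FBS, plated 24 h, then given compound plus 17beta-estradiol for 21.5 h at 37 C; ONE-Glo luminescence read after 30 min.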

Aromatase (Homo sapiens) = Aromatase (Homo sapiens) (UniProt P11511); experiment: qHTS assay to identify aromatase inhibitors (AID 743083); further: nearly all actives have a fitted effect of over 55% in size; further: potency means the concentration at half of the fitted maximal effect
Sequence of Aromatase (Homo sapiens) (P11511 whole entry, looked up): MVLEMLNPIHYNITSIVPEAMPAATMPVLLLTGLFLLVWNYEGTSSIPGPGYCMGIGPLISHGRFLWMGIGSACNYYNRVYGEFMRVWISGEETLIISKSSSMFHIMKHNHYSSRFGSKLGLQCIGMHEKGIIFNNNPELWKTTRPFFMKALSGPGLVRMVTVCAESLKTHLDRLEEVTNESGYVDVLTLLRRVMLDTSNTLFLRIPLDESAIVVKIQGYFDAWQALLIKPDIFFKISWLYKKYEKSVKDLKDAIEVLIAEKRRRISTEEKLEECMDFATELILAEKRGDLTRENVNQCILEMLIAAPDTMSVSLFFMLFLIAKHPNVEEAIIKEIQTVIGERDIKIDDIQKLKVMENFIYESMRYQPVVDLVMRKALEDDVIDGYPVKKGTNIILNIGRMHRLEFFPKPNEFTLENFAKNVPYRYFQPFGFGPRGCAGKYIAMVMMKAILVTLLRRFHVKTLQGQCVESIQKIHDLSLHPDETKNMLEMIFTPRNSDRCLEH

[8] = qHTS assay to identify aromatase inhibitors - cell viability counter screen (AID 743084);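 further: cells stimulated with testosterone during compound exposure; nearly all actives have a fitted effect of over 55% in size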; further: potency means the concentration at half of the fitted maximal effect
[9] = molecular target: Aryl hydrocarbon receptor (Homo sapiens) (UniProt P35869); experiment: qHTS assay to identify small molecule that activate the aryl hydrocarbon receptor (AhR) signaling pathway (AID 743085); further: nearly all actives have a fitted effect of over 15% in size; further: potency means the concentration at half of the fitted maximal effect;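 on activation: HG2L7.5c1 human HepG2 liver cells with stably integrated DRE-driven firefly reporter; series mostly up to about 70 µM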
Sequence of Aryl hydrocarbon receptor (Homo sapiens) (P35869 whole entry, looked up): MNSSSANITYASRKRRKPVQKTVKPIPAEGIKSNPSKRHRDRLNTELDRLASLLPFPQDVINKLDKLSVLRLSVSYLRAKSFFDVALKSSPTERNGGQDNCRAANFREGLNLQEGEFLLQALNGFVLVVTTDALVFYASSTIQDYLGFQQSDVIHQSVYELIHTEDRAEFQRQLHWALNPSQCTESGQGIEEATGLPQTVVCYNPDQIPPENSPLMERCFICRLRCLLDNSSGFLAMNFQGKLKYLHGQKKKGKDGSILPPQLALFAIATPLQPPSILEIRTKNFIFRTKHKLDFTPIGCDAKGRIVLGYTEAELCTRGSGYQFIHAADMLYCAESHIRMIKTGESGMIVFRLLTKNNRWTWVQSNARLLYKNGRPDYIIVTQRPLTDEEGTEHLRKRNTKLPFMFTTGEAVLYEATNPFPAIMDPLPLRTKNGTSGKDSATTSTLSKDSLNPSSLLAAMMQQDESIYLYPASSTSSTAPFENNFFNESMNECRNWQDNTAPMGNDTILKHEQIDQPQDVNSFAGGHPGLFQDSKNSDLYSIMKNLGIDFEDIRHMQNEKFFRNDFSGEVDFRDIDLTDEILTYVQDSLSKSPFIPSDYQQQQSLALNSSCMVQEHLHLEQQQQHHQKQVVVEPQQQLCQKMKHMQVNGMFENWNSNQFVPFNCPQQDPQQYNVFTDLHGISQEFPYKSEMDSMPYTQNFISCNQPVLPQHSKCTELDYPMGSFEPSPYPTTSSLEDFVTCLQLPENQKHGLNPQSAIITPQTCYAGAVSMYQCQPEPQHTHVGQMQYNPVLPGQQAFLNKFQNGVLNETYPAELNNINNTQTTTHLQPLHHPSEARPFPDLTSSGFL
Method in brief: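 HepG2 cells (HG2L7.5c1) stably carrying a firefly luciferase reporter driven by 20 dioxin responsive elements were exposed to compound for 24 h at 37C after a 5 h settling period; luminescence rise (ONE-Glo) indicated activation.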

[10] = molecular target: Peroxisome proliferator-activated receptor gamma (Homo sapiens) (UniProt P37231); experiment: qHTS assay to identify small molecule agonists of the peroxisome proliferator-activated receptor gamma (PPARg) signaling pathway (AID 743094; active means well fitted activation curve with a large enough effect in the signal ratio in the repeat runs, not every such curve was filed as active; inconclusive means weak or mixed curves, or effect the other way; inactive means no such curve, though single readings can be large or run the other way; the % refers to the signal ratio)
Sequence of Peroxisome proliferator-activated receptor gamma (Homo sapiens) (P37231 whole entry, looked up): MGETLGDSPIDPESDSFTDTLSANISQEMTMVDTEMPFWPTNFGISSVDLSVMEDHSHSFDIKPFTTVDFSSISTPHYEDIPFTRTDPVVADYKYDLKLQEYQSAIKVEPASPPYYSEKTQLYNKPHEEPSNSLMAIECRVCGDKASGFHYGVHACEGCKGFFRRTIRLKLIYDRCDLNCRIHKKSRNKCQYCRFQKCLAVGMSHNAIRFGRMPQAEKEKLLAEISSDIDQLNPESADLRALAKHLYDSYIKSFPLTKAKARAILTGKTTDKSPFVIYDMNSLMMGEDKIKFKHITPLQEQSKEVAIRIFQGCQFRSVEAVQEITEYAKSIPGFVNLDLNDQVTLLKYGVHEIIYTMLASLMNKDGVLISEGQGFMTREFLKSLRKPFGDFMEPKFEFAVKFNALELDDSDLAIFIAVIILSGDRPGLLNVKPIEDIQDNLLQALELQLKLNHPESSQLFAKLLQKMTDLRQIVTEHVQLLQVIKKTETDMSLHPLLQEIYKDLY
Method in brief: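 Compounds dissolved in DMSO were added to PPARg UAS-bla HEK293H cells for 17 h at 37C, and reporter expression was quantified by fluorescence intensity after 1 h with LiveBLAzer B/G FRET substrate.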

[11] = qHTS assay to identify small molecule antagonists of the peroxisome proliferator-activated receptor gamma (PPARg) signaling pathway - cell viability counter screen (AID 743194); further: nearly all actives have a fitted effect of over 55% in size; further: potency means the concentration at half of the fitted maximal effect
Method in brief: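 Cytotoxicity counter screen in PPARg-bla HEK293H cells, same wells as reporter assay. Compounds plus 50 nM rosiglitazone (final) for 17 h at 37 C, then viability read by CellTiter-Glo luminescence.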

[12] = qHTS assay for small molecule agonists of the antioxidant response element (ARE) signaling pathway (AID 743202; active means well fitted activation curve with a large enough effect in the signal ratio in the repeat runs, not every such curve was filed as active; inconclusive means weak or mixed curves, or effect the other way; inactive means no such curve, though single readings can be large or run the other way; the % refers to the signal ratio; further: potency means the concentration at half of the fitted maximal effect)
Method in brief: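 Agonist mode reporter screen: HepG2 cells with ARE-controlled beta-lactamase are incubated with test compounds for 16 h at 37 C, and beta-lactamase activity is measured as fluorescence of cleaved B/G FRET substrate.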

[13] = qHTS assay for small molecule agonists of the antioxidant response element (ARE) signaling pathway - cell viability counter screen (AID 743203; calls by dose curve; further: nearly all actives have a fitted effect of over 55% in size; further: potency means the concentration at half of the fitted maximal effect)
Method in brief: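 Following 16 hrs of compound treatment at 37C, HepG2 cells with an ARE-controlled beta-lactamase gene were lysed with CellTiter-Glo. Luminescence was read after 30 min at room temperature.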

[14] = qHTS assay for small molecule activators of the heat shock response signaling pathway - cell viability counter screen (AID 743209); further: nearly all actives have a fitted effect of over 50% in size
Method in brief: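 Readout: CellTiter-Glo luminescence, 30 min at room temperature. System: HSE-bla HeLa cells, 1500/well, plated overnight. Treatment: compounds in DMSO, 5 h at 37 C.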

[15] = qHTS assay for small molecule activators of the heat shock response signaling pathway (AID 743210; active means well fitted activation curve with a large enough effect in the signal ratio in the repeat runs, with a control signal flat, not every such curve was filed as active; inconclusive means weak or mixed curves; the % refers to the signal ratio;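 further: HeLa cells with beta-lactamase reporter driven by heat shock elements; series mostly up to about 63 µM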)
Method in brief: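 Quantitative high-throughput format using an engineered HeLa line in which heat shock response elements drive beta-lactamase; after 5 h with compound, cells received a B/G FRET substrate and fluorescence was read.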

[16] = molecular target: Estrogen receptor (Homo sapiens) (UniProt P03372); experiment: qHTS assay to identify small molecule antagonists of the estrogen receptor alpha (ER-alpha) signaling pathway (AID 743069; active means well fitted curve in the direction sought with a large enough effect in the signal ratio in the repeat runs, not every such curve was filed as active; inconclusive means weak or mixed curves, or effect the other way; inactive means no such curve, though single readings can be large or run the other way; the % refers to the signal ratio; further: potency means the concentration at half of the fitted maximal effect)
Method in brief: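 Reporter cells (ER-alpha-bla, HEK293 background) are conditioned overnight in stripped-serum medium (2% charcoal-stripped FBS). Compound and 17beta-estradiol exposure runs 18 hr at 37C, 5% CO2.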

[17] = qHTS assay to identify small molecule antagonists of the estrogen receptor alpha (ER-alpha) signaling pathway using the BG1 cell line - cell viability counter screen (AID 743081);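 further: compound given together with 17beta-estradiol as the ER stimulus; series mostly up to about 70 µM; nearly all actives have a fitted effect of over 45% in size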
[18] = qHTS assay to identify small molecule that activate the aryl hydrocarbon receptor (AhR) signaling pathway - cell viability counter screen (AID 743086); further: nearly all actives have a fitted effect of over 45% in size; further: potency means the concentration at half of the fitted maximal effect
Method in brief: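 HepG2-AhR-luc (HG2L7.5c1) cells, 4000/well, treated 24 h at 37 C with compound; viability measured as CellTiter-Fluor fluorescence after 30 min in the same wells as the luciferase read.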

[19] = molecular target: Peroxisome proliferator-activated receptor gamma (Homo sapiens) (UniProt P37231); experiment: qHTS assay to identify small molecule antagonists of the peroxisome proliferator-activated receptor gamma (PPARg) signaling pathway (AID 743191; calls by dose curve; further: series mostly up to about 63 µM; nearly all actives have a fitted effect of over 30% in size)
Method in brief: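 GeneBLAzer PPARg UAS-bla HEK293H cells, 5 h post-plating, exposed to compounds 17 h at 37C. LiveBLAzer B/G FRET substrate added for 1 h at room temperature; beta-lactamase reporter read by fluorescence intensity.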

Structure (SMILES) | Potency [1] | Potency [2] | Potency [3] | Potency [4] | Potency [5] | Potency [6] | Potency [7] | Potency (Aromatase (Homo sapiens)) | Potency [8] | Potency [9] | Potency [10] | Potency [11] | Potency [12] | Potency [13] | Potency [14] | Potency [15] | Potency [16] | Potency [17] | Potency [18] | Potency [19]
Nc1ccccc1N | inactive | 5.45 µM (active) | inactive | inactive | inactive | inactive | inactive | inactive | inactive | 27.9 µM (active) and 19.8 µM (active) | inactive | inactive | 0.788 µM (active) | inactive | inactive | inactive |  |  |  | 
O=C(Nc1ccc(Cl)cc1)Nc1ccc(Cl)c(Cl)c1 | 4.22 µM (active) and 3.44 µM (active) | 2.66 µM (active) and 2.72 µM (active) and 2.73 µM (active) | inactive |  | inactive |  | 13.3 µM (active) and 24.2 µM (active) | 9.64 µM (active) and 13.7 µM (active) | 19.2 µM (active) and 30.6 µM (active) | 2.16 µM (active) and 2.73 µM (active) | inactive | 4.34 µM (active) and 4.9 µM (active) and 6.68 µM (active) |  | 2.42 µM (active) and 2.73 µM (active) and 10.6 µM (active) | inactive | inactive | 3.47 µM [cytotoxic] (active) | inactive | inactive | 
CN(C)CCC=C1c2ccccc2CCc2ccccc21 | 23.7 µM (active) and 5.45 µM (active) and 24.3 µM (active) | 26.6 µM (active) and 24.3 µM (active) and 21.7 µM (active) | inactive |  | inactive | inactive |  | inactive | inactive | inactive |  |  |  | inactive | inactive | inactive | 54.9 µM [inconclusive] (active) | inactive | 48.6 µM (active) | inactive
CCCCOCCOCCOCCO | inactive | inactive | inactive | inactive | inactive | inactive | inactive | inactive | inactive | inactive | inactive | inactive | inactive | inactive | inactive | inactive | inactive | inactive | inactive | inactive
c1ccc2c(c1)c1cccc3ccc4cccc2c4c31 | inactive | inactive | inactive | 3.07 µM (active) and inactive | inactive | inactive | inactive | inactive | inactive | inactive |  | inactive | 60.7 µM (active) | inactive | inactive | inactive | inactive | inactive |  | 
Cc1cccc([N+](=O)[O-])c1C | inactive | inactive | inactive | inactive | inactive | inactive | inactive | inactive | inactive | inactive | inactive | inactive | inactive | inactive | inactive | inactive | inactive | inactive | inactive | 
CCOC(=O)C(C#N)=C(c1ccccc1)c1ccccc1 | inactive | inactive | inactive | inactive |  |  |  | inactive | inactive | inactive | inactive | inactive |  | inactive | inactive | inactive |  | inactive | inactive | 
